# D2 ag-1 = HTS Assay for Allosteric Agonists of the Human D2 Dopamine Receptor: Primary Screen for Agonists | D(2) dopamine receptor (Homo sapiens), P14416 | HEK293 T-REx D2 cells, calcium flux agonist mode | activation, % at 2 µM | hit rate 0.53% among 340,000 | AID 485358, 2010;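 active = activation over 3 SD above normal in the single-dose calcium agonist read, cut at about 30% in these data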; note: 0% is about no effect
# Target sequence (P14416 whole entry, looked up): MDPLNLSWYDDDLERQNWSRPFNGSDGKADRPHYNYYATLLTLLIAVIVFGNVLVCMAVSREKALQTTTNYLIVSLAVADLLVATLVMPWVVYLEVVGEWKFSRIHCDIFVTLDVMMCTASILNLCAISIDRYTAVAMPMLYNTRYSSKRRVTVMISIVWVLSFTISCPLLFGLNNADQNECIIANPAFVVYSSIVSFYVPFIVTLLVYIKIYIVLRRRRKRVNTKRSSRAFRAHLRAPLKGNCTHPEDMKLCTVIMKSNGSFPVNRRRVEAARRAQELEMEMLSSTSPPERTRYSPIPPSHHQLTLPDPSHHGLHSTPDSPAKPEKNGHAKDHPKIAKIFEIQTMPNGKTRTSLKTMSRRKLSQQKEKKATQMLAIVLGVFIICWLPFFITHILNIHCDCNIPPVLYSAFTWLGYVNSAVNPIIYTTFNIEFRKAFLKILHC
#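 In this primary screen, compounds producing a positive calcium signal within 180 s of addition to tetracycline-induced, force-coupled HEK293 Trex D2 cells are flagged; cells are dye-loaded with a no-wash calcium kit beforehand.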
# D2 ag-2 = Beta-Arrestin HTS for Positive Allosteric Modulators of the Human D2 Dopamine Receptor: Agonists; activation, % (concentration not given with the values); hit rate 0.084% among 360,000; D(2) dopamine receptor (Homo sapiens), P14416; AID 624465, 2012; DiscoveRx PathHunter D2 beta-arrestin, luminescence, 90 min; 100% = 57 uM dopamine signal; in the data active = activation above about 40%; inconclusive = between about 15% and that limit
#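 DiscoveRx PathHunter D2 beta-arrestin cells (2,100/well) attached overnight, then compound-stimulated 90 min at 37 C in HBSS/10 mM HEPES/0.1% Tween-20 buffer; beta-galactosidase complementation read by luminescence after 1 h at ambient temperature. Dopamine 57 uM final (EC100) as control.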
# D2 PAM-1 = HTS Assay for Positive Allosteric Modulators of the Human D2 Dopamine Receptor: Primary Screen for Potentiators; HEK293 T-REx D2, calcium flux, EC20 dopamine potentiation; D(2) dopamine receptor (Homo sapiens), P14416; hit rate 0.34% among 340,000; AID 485347, 2010; potentiation, % at 10 µM;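 active = potentiation over 3 SD above the plate norm, cut at about 30% in these data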; note: 0% is about no effect
#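 Primary screen. Calcium kinetics in induced HEK293 T-REx D2 cells: compound pre-addition 180 s, EC20 dopamine, 180 s more.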
# D2 PAM-2 = Beta-Arrestin HTS for Positive Allosteric Modulators of the Human D2 Dopamine Receptor: Potentiators; DiscoveRx D2 beta-arrestin cells, luminescence, 90 min; 100% = 57 uM dopamine signal; potentiation, % (concentration not given with the values); hit rate 0.23% among 360,000; AID 624464, 2012; in the data active = potentiation above about 50%; inconclusive = mostly about 30% to 49%
#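 PathHunter beta-arrestin assay in DiscoveRx D2 cells. Compounds were added with an EC20 of dopamine (50 nM final) for 90 min at 37 deg C. Luminescence was read 1 h after detection reagent, with 57 uM dopamine as the EC100 control.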
# D2 antagonist = HTS Assay for Allosteric Antagonists of the Human D2 Dopamine Receptor: Primary Screen for Antagonists; D(2) dopamine receptor (Homo sapiens), P14416; HEK293 TREx D2 cells, calcium flux, dopamine EC80; inhibition, % at 10 µM; hit rate 2% among 340,000; AID 485344, 2010; in the data active = inhibition above about 30%; inactive = below that, where a call was filed; note: 0% is about no effect
#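 Cells plated overnight at 30 C with tetracycline; no-wash calcium dye, 30–90 min RT; 10 s baseline; compound pinned; 180 s read; EC80 dopamine added; another 180 s read.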
# D3 arrestin ag = qHTS of D3 Dopamine Receptor Agonist: D3 Dopamine Receptor B-arrestin Agonist Confirmatory Assay; shares compounds with D2 ag-1; DiscoveRx D3 beta-arrestin cells, luminescence, 90 min; Potency, µM (titrated, usually from 76.9 µM), for the others: top-dose activation, hits mostly activators; hit rate 4% among 2,300;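 note: potency is the fitted concentration of half-maximal effect; 100% = dopamine control response; nearly all actives have a fitted effect of over 70% in size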
# D2 ag-3 = qHTS of D3 Dopamine Receptor Agonist: D2 Dopamine Receptor B-arrestin Agonist Counterscreen; Potency, µM (doses to about 76.9 µM), inactives show at the highest dose activation, hits mostly activators; hit rate 5.9% among 2,300; AID 720507, 2013; shares compounds with D2 ag-1; DiscoveRx PathHunter D2 beta-arrestin, luminescence, 90 min; response scale: percent relative to full dopamine signal; note: potency is the fitted concentration of half-maximal effect; % of control where 0% means no effect; nearly all actives have a fitted effect of over 70% in size
# Active calls of the source: *; ? = inconclusive; nt = no result shown. In the library only some 2.4% were active in any assay of this set; here they are far more common. Unless noted, calls come from the whole dose curve; as a rule, active = well fitted activation curve with a large enough effect; inconclusive = small, poorly fitted or top-dose-only effect; inactive = flat fitted curve, though single readings scatter.
SMILES,D2 ag-1,D2 ag-2,D2 PAM-1,D2 PAM-2,D2 antagonist,D3 arrestin ag,D2 ag-3
CN1C(=O)CC(c2ccccc2)Nc2ccccc21 (stereo not drawn),-0.1,-2.7,-0.7,1.2,-5.5,-6.9%,-3.8%
COc1ccccc1N1CCN(Cc2cccc(OC)c2O)CC1,74.0*,8.9,-28.5,-5.6,81.3*,-5.7%,19.2%
COc1cccc(C(c2nnnn2-c2ccc3c(c2)OCCO3)N2CCC(n3c(=O)[nH]c4ccccc43)CC2)c1OC (stereo not drawn),nt,3.7,nt,?,nt,nt,nt
CCOc1ccc(CN(CCc2ccc3c(c2)OCO3)Cc2ccc(OC)c(Br)c2)cc1,24.6,nt,-18.8,nt,nt,nt,nt
Cc1cccc(CN2CCN(Cc3ccc(Cl)cc3)CC2)c1,-0.6,-3.9,10.8,-46.8,3.6,nt,nt
O=C1NC(=S)N(c2ccc(Br)cc2)C(=O)/C1=C/N1CCN(C(=O)c2ccco2)CC1,27.5,-3.9,-10.1,-39.0,11.4,-4.5%,-2.2%
CCC(N)Cc1c[nH]c2ccccc12 (stereo not drawn),11.8,1.0,-5.3,-4.3,-24.4,-4.2%,-2.9%
CN1CCCC(C(=O)c2ccccc2)C1 (stereo not drawn),42.5*,-0.4,-13.7,-3.1,30.2*,14.6%,11.1%
CC1OC(C[N+](C)(C)C)CC1O (stereo not drawn),0.2,-1.2,4.1,-1.2,-14.9,nt,nt
Fc1ccc(CN2CCN(c3ccc(Cl)cc3)CC2)cc1,0.0,-1.2,-20.0,-12.9,-13.0,nt,nt
CC(C)CC(C)N (stereo not drawn),0.5,4.2,-10.6,-11.6,6.4,-4.1%,-3.0%
COc1cccc(-c2nn3c(=O)cc(CN4CCN(C(=O)COc5ccccc5C)CC4)nc3s2)c1,nt,nt,11.9,nt,nt,nt,nt
N#Cc1cc([N+](=O)[O-])ccc1NC(=O)c1cccn(Cc2cccc(F)c2)c1=O,0.7,nt,6.6,nt,nt,nt,nt

# Source: PubChem
